This is an account of results in PubChem BioAssay (NCATS).

The nature of experiment [1]: qHTS profiling of the MIPE4 collection as inhibitors of Plasmodium falciparum (DD2) proliferation (Rep 2) (AID 743346; call rule not given here). As to conditions: P. falciparum Dd2 in erythrocytes, SYBR Green DNA, 72 h; at 28.5 µM unless noted. An outline of the steps:
(§1)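 Erythrocytes infected with P. falciparum (0.3% parasitemia, 2.5% hematocrit) incubated with compounds 72 h at 37 C, 5% CO2. Lysis with saponin/Triton buffer containing SYBR Green I, overnight at room temperature in the dark; DNA fluorescence (485/535 nm) normalised to 0.29 uM artemisinin and DMSO.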
Background: qHTS replaces the single test concentration by a dilution series.

Experiment [2] in a line: qHTS profiling of the MIPE4 collection as inhibitors of Plasmodium falciparum (HB3) proliferation (AID 743347; call rule not given here;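 note: plate controls were DMSO vehicle wells for no effect and artemisinin wells for full effect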). Conditions: P. falciparum HB3 in erythrocytes, SYBR Green DNA, 72 h; at 28.5 µM unless noted. Summed up: as §1
Experiment [3] in a line: High-throughput drug toxicity screening in the BPDCN cell line Gen2.2 (AID 1224824; call rule not given here;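 note: cells exposed to compounds for 48 h before reading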). Conditions: Gen2.2 BPDCN cells; at 45.8 µM (top of the series) unless noted. An outline of the steps: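 Gen2.2 cells, 500 per well in phenol red-free RPMI with 10% FBS, exposed to compounds 48 h at 37 C, 5% CO2; viability by CellTiter-Glo luminescence. Percent activity scaled to DMSO (100%) and 9.2 uM bortezomib final (0%).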

Experiment [4] in a line: High-throughput drug toxicity screening in the BPDCN cell line Cal-1 (AID 1224825; call rule not given here). Conditions: Cal-1 BPDCN cell viability, qHTS; at 45.8 µM (top of the series) unless noted. An outline of the steps:
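500 Cal-1 cells/well, RPMI + glutamine + 10% FBS (phenol red-free); cpd added by pin tool; 48 h, 37C, 5% CO2; CTG 15 min RT, lumi read. Normalised: DMSO 100%, bortezomib 9.2 uM 0%.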

Experiment [5] in a line: qHTS assay for measurement of the activity of small molecule inhibitors on Zika virus induced Caspase-3 activity in human iPSC derived neural progenitor cells (hNPCs) (AID 1224857). Note: % of control where 0% means no effect; nearly all actives have a fitted effect of over 65% in size. Summed up: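 After overnight (16–20 h) culture at 350 cells/well, hNPCs get compound, then ZIKV 2 FFU/cell one hour later. Six hours on, Caspase-Glo 3/7 is added and luminescence measured.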

A short description of experiment [6]: qHTS assay for measurement of the activity of small molecule inhibitors on Zika virus induced Caspase-3 activity in human astrocytoma cells (AID 1224859).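 Note: plate controls were ZIKV-infected untreated cells for no effect and uninfected cells for full effect.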 Summed up:
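Inhibition of Zika-induced caspase-3/7 activity: SNB-19 cells, 1 h compound pretreatment, ZIKV 2 FFU/cell for 6 h at 37 C, Caspase-Glo luminescence read-out.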

Experiment [7] can be described thus: qHTS Screen of the MIPE 4.0 Collection Against Ewings Sarcoma (RDES) (AID 1259252). Note: nearly all actives have a fitted effect of over 35% in size. Note: potency is the fitted concentration of half-maximal effect. An outline of the steps:
(§2)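 CellTiter-Glo luminescence after 48 h compound exposure (titration) gave viability; percent activity used DMSO-treated cells as no inhibition and medium-only wells as full inhibition. Cells grown in RPMI/5% FBS, dosed 4 h post-seeding.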

Experiment [8] is described as follows: qHTS Screen of the MIPE 4.0 Collection Against Ewings Sarcoma (TC71) (AID 1259253). Note: nearly all actives have a fitted effect of over 40% in size. Note: potency is the fitted concentration of half-maximal effect. Summed up: as §2
Experiment [9] in a line: qHTS Screen of the MIPE 4.0 Collection Against Ewings Sarcoma (EW8) (AID 1259255).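 For viability: 100% = DMSO-treated cells and 0% = medium-only wells without cells.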 Note: nearly all actives have a fitted effect of over 35% in size. Note: potency is the fitted concentration of half-maximal effect. An outline of the steps:
as §2

A short description of experiment [10]: qHTS Screen of the MIPE 4.0 Collection Against Ewings Sarcoma (TC32) (AID 1259256). Note: nearly all actives have a fitted effect of over 45% in size. Note: potency is the fitted concentration of half-maximal effect. An outline of the steps:
as §2

The structures appear in SMILES notation. Results filed as inconclusive are left out. Calls of active or inactive are those of the source. Unless noted, calls come from the whole dose curve; as a rule, active = well fitted inhibition curve with a large enough effect; inconclusive = small, poorly fitted or top-dose-only effect; inactive = no such curve, though single readings can be large or run the other way. Positions of bridges follow the written chain, without caps; N, C: chain ends. Non-standard residues stand in square brackets, D forms with d. Residues, ends and D or L forms follow the SMILES beside them. ξ: configuration not given here. *: point of attachment. Octanoyl(6-Me) = CCC(C)CCCCC(=O)*; ξThr(3R) = C[C@@H](O)C(N)C(=O)O; dDab = NCC[C@@H](N)C(=O)O; Dab = NCC[C@H](N)C(=O)O

In the case of `CC[C@H]1OC(=O)[C@H](C)[C@@H](O[C@H]2C[C@@](C)(OC)[C@@H](O)[C@H](C)O2)[C@H](C)[C@@H](O[C@@H]2O[C@@H](C)C[C@H](N(C)C)[C@@H]2O)[C@](C)(O)C[C@@H](C)C(=O)[C@H](C)[C@@H](O)[C@]1(C)O`, the parasite growth, % of control (lower = inhibition) in experiment [1] was determined as 47.1%. This compound gave a growth, % of control in experiment [2] of 82.4%. Moreover, the cell viability, % of control (lower = more cytotoxic) in experiment [3] is 73.8%. The viability (% of control) in [4] was 97%. Besides, the Potency result in experiment [5], in [6], in [7], in [8], in experiment [9] and in experiment [10] was “inactive” throughout.
Take `Cc1cnn(C)c1C(=O)Nc1cc(Nc2ccc3c(C=Cc4ccccn4)n[nH]c3c2)ccc1F`: the parasite growth, % of control (lower = inhibition) in experiment [1] came out at 19.1%. The same compound had a growth, % of control in [2] of 6.36%. Also, the cell viability, % of control (lower = more cytotoxic) in [3] was found to be 97.2%. For the same compound, the viability (% of control) in [4] was 10.9%. Further, the Potency entry in [5] and in [6] was “inactive” throughout. The Potency was 26.4 µM (active) in experiment [7], 16.6 µM (active) in experiment [8], 18.7 µM (active) in experiment [9] and 20.9 µM (active) in experiment [10].
In turn, `C=CCNc1c(O)cc2c(O)c1C[C@@H](C)C[C@H](OC)[C@@H](O)[C@@H](C)C=C(C)[C@H](OC(N)=O)[C@@H](OC)C=CC=C(C)C(=O)N2` registered a parasite growth, % of control (lower = inhibition) in [1] of 11.1%. The compound further had a growth, % of control in experiment [2] of 8.78%. The cell viability, % of control (lower = more cytotoxic) in [3] came to 5.31%. Besides, in experiment [4], the viability (% of control) was 6.05%. Also, the Potency entry in [5] and in experiment [6] was “inactive” in each case. Also, the Potency was 2.64 µM (active) in experiment [7], 2.35 µM (active) in [8], 5.9 µM (active) in experiment [9] and 0.264 µM (active) in experiment [10].
`NC(=O)Nc1cc(-c2ccc(CN3CCOCC3)cc2)sc1C(N)=O`: the parasite growth, % of control (lower = inhibition) in experiment [1] was 33%. Further, the growth, % of control in experiment [2] is 33.4%. Besides, the cell viability, % of control (lower = more cytotoxic) in experiment [3] worked out at 26.1%. The viability (% of control) in experiment [4] was determined as 6.64%. Besides, the Potency entry in [5] and in [6] was “inactive” each time. Further, the Potency in [7] was 4.69 µM (active); in [8], 0.332 µM (active); in experiment [9], 0.0935 µM (active); in experiment [10], 0.187 µM (active).
`O=C1c2c(O)cccc2[C@@H]([C@@H]2O[C@H](CO)[C@@H](O)[C@H](O)[C@H]2O)c2cc(CO)cc(O)c21` yielded a parasite growth, % of control (lower = inhibition) in experiment [1] of 80.5%. Also, the growth, % of control in experiment [2] was 99.2%. In experiment [3], the cell viability, % of control (lower = more cytotoxic) came to 185%. In addition, the viability (% of control) in experiment [4] stood at 123%. In addition, the Potency entry in experiment [5], in experiment [6], in [7], in experiment [8], in experiment [9] and in experiment [10] was “inactive” throughout.
As to `CCc1c(O)cc(O)c(C(=O)c2ccc(OCCN3CCOCC3)c(OC)c2)c1CC(=O)N(CCOC)CCOC`, in experiment [1], the parasite growth, % of control (lower = inhibition) stood at 11.6%. The same compound came in with a growth, % of control in experiment [2] of 7.26%. Also, in experiment [3], the cell viability, % of control (lower = more cytotoxic) was found to be 4.9%. Besides, the viability (% of control) in [4] amounted to 16.5%. In addition, the Potency entry in [5] and in [6] was “inactive” each time. In addition, the Potency in experiment [7] was 0.662 µM (active); in [8], 2.35 µM (active); in experiment [9] it was 1.05 µM (active); in experiment [10], 0.526 µM (active).
Consider `CCC(C)CCCCC(=O)N[C@@H](CCN)C(=O)NC(C(=O)N[C@H](CCN)C(=O)N[C@@H]1CCNC(=O)C([C@@H](C)O)NC(=O)[C@@H](CCN)NC(=O)[C@@H](CCN)NC(=O)[C@@H](CC(C)C)NC(=O)[C@H](Cc2ccccc2)NC(=O)[C@H](CCN)NC1=O)[C@@H](C)O` (stereo partly drawn) ({Octanoyl(6-Me)}-[Dab][ξThr(3R)][dDab][dDab][Dab]F[dL][dDab][dDab][ξThr(3R)]; lactam 4-C), for which the parasite growth, % of control (lower = inhibition) in [1] is 83.7%. In experiment [2], this compound showed a growth, % of control of 96.2%. Also, the cell viability, % of control (lower = more cytotoxic) in [3] was 172%. The viability (% of control) in experiment [4] was 116%. Moreover, the Potency result in experiment [5], in experiment [6], in experiment [7], in experiment [8], in experiment [9] and in experiment [10] was “inactive” in each case.
Compound `CN1CCc2c(c3ccccc3n2Cc2ccc(C(=O)NO)cc2)C1` yielded a parasite growth, % of control (lower = inhibition) in experiment [1] of 15.2%. The compound also had a growth, % of control in experiment [2] of 5.01%. The cell viability, % of control (lower = more cytotoxic) in experiment [3] was determined as 4.7%. The viability (% of control) in [4] worked out at 4.77%. The Potency result in [5] and in experiment [6] was “inactive” each time. The Potency is 13.2 µM (active) in experiment [7], 16.6 µM (active) in experiment [8], 13.2 µM (active) in experiment [9] and 18.7 µM (active) in experiment [10].
On to `Oc1cc2c(cc1O)C1c3ccc(O)c(O)c3OCC1(O)C2` (stereo not given), for which the parasite growth, % of control (lower = inhibition) in [1] is 15.2%. Moreover, in experiment [2], the growth, % of control was 9.94%. Also, in experiment [3], the cell viability, % of control (lower = more cytotoxic) came out at 167%. For the same compound, in [4], the viability (% of control) came to 105%. Also, the Potency result in [5], in experiment [6], in [7], in experiment [8], in [9] and in experiment [10] was “inactive” each time.
Compound `Cc1cnc(Nc2ccc(CN3CCOCC3)cc2)nc1Nc1cccc(S(=O)(=O)NC(C)(C)C)c1` yielded a parasite growth, % of control (lower = inhibition) in experiment [1] of 16.8%. In addition, the growth, % of control in experiment [2] was 4.53%. For the same compound, the cell viability, % of control (lower = more cytotoxic) in experiment [3] amounted to 1.99%. The viability (% of control) in experiment [4] was 3.36%. Also, the Potency result in experiment [5] and in [6] was “inactive” throughout. In addition, the Potency is 3.32 µM (active) in experiment [7], 3.32 µM (active) in experiment [8], 2.64 µM (active) in experiment [9] and 3.32 µM (active) in [10].
For `Cc1ncc(-c2ccnc(Nc3ccc(S(C)(=O)=O)cc3)n2)n1C(C)C`, the parasite growth, % of control (lower = inhibition) in experiment [1] stood at 10.8%. Further, the growth, % of control in experiment [2] is 7.75%. In addition, the cell viability, % of control (lower = more cytotoxic) in experiment [3] is 6.27%. For the same compound, the viability (% of control) in experiment [4] came out at 4.48%. The Potency entry in experiment [5] and in experiment [6] was “inactive” each time. Besides, the Potency in [7] was 4.69 µM (active); in experiment [8], 2.64 µM (active); in experiment [9], 4.69 µM (active); in [10], 4.18 µM (active).
With `C[C@H](CCC(=O)O)[C@H]1CCC2C3C[C@H](O)[C@@H]4C[C@H](O)CC[C@]4(C)C3CC[C@@]21C` (stereo not given in full), the parasite growth, % of control (lower = inhibition) in experiment [1] stood at 88.7%. This compound also returned a growth, % of control in [2] of 103%. Also, the cell viability, % of control (lower = more cytotoxic) in experiment [3] stood at 130%. In addition, the viability (% of control) in experiment [4] was 120%. For the same compound, the Potency result in experiment [5], in experiment [6], in experiment [7], in experiment [8], in experiment [9] and in [10] was “inactive” each time.
`C#Cc1cccc(Nc2ncnc3cc(OCCOC)c(OCCO)cc23)c1`: the parasite growth, % of control (lower = inhibition) in experiment [1] was 18.2%. In experiment [2], the growth, % of control came out at 4.56%. In addition, the cell viability, % of control (lower = more cytotoxic) in experiment [3] was determined as 38.2%. The viability (% of control) in [4] was 12.5%. Besides, the Potency entry in [5] and in experiment [6] was “inactive” throughout. In addition, the Potency in [7] was 0.935 µM (active); in experiment [8], 18.7 µM (active); in experiment [9] it was 9.35 µM (active); in experiment [10], 8.33 µM (active).
